The source made the active and inactive calls. Unless noted, the rule behind the calls is not given here.

The subject of experiment [1] is Wnt5a (protein binding on small-molecule microarray). The experiment can be described thus: small molecules binding Wnt5a protein – biophysical, small-molecule microarray, 635/667 nm fluorescence, primary screen (AID 1142).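 Note: fluorescence read at 667 nm with signal to noise per printed feature.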 Particulars: 635 nm fluorescence, higher = more signal.
Experiment [2] can be described thus: ATP-based viability of Huh7 replicon cells – cell-based, CellTiter-Glo luminescence, basal, 48 h, cytotoxicity control for HCV replication inhibitor project, primary screen (AID 1143).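 Note: Huh7 hepatoma cells carrying a hepatitis C replication reporter with no stimulus; test concentration not given here.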 The settings on record: higher = more signal, called active from +8 up or from −8 down.
The nature of experiment [3]: Pseudomonas biofilm growth suppression – PAO1 strain, BacTiter-Glo luminescence, LB-PBS, primary screen (AID 1144). The settings on record: P. aeruginosa PAO1 biofilm, 12 h, higher = more signal.
Experiment [4] in a line: basal CRE-LacZ reporter activity in PC12 – cell-based, unstimulated, primary screen (AID 1145). The settings on record: no forskolin, luminescence, 4.5 h, higher = more signal, called active from +8 up or from −8 down.
A short description of experiment [5]: forskolin-driven CRE-LacZ activity in PC12 – cell-based, CRE-LacZ reporter, forskolin-stimulated, primary screen (AID 1146).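 Note: PC12 cells with 6xCRE LacZ reporter stimulated by forskolin 10 µM; beta-galactosidase reporter signal reflecting CREB driven transcription.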 Particulars: luminescence, 4.5 h, higher = more signal, called active from +8 up or from −8 down.
Experiment [6] has as its target Streptavidin (Streptomyces avidinii) (UniProt P22629). The experiment can be described thus: compounds binding control protein streptavidin – biophysical, small-molecule microarray, 635/667 nm fluorescence, artefact control for SMM compound annotation, primary screen (AID 1147).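 Note: signal reflects streptavidin binding to arrayed compounds as a control protein.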 The settings on record: higher = more signal.
A short description of experiment [7]: probe aInhba binding on compound microarray – biochemical, small-molecule microarray, 635/667 nm fluorescence, primary screen (AID 1148).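 Note: score merges 667nm spot fluorescence with signal-to-noise for antibody binding to printed compounds.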 The settings on record: higher = more signal.
Experiment [8] has as its target Torsin-1A (Homo sapiens) (UniProt O14656). The experiment can be described thus: TOR1A wild-type binding on microarray – cell lysate, small-molecule microarray, lysate, 635/667 nm, primary screen (AID 1149). The settings on record: COS7 hTOR1A-WT lysate, 635 nm fluorescence, higher = more signal.
For experiment [9] the target is unchanged. The experiment can be described thus: torsin A mutant lysate binding on microarrays – cell lysate, small-molecule microarray, COS7 lysate, 635/667 nm fluorescence, primary screen (AID 1150).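 Note: score pools 667 nm emission and signal to noise measuring lysate protein binding.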 Particulars: COS7 hTOR1A mutant lysate, 635 nm fluorescence, higher = more signal.
Experiment [10] relates to Sonic hedgehog protein (Shh). The experiment can be described thus: Sonic hedgehog microarray binding compounds – biochemical, small-molecule microarray, 635/667 nm fluorescence, primary screen (AID 1151).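 Note: Shh protein binding to compounds spotted on small-molecule microarray slides; score combines spot fluorescence intensity with signal-to-noise across triplicate slides.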 The settings on record: 635 nm fluorescence, higher = more signal.
Experiment [11] can be described thus: optical density shifts of acrAB sulA E. coli – strain DRC41, OD650, 48 h, E. coli filamentation inducer project, primary screen (AID 1152).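 Note: E. coli MC1000 strain DRC41 lacking acrAB efflux pump and sulA.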 The settings on record: higher = more signal, called active from +8 up or from −8 down.
The nature of experiment [12]: probe aLefty1 binding on compound microarray – biochemical, small-molecule microarray, 635/667 nm fluorescence, primary screen (AID 1153).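 Note: score merges spot fluorescence with signal-to-noise ratio from the scanned slide images.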 Particulars: higher = more signal.
Experiment [13] is described as follows: plasmodial surface anion channel blockers, osmotic lysis – cell-based, P. falciparum Indochina, OD700, 1 h, primary screen (AID 1154). Particulars: P. falciparum Indochina infected RBC osmotic lysis, higher = more signal, called active from +8 up or from −8 down.
Experiment [14] in a line: plasmodial surface anion channel blockers, osmotic lysis – cell-based, P. falciparum Indochina, OD700, 2 h, primary screen (AID 1155).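 Note: lysis reports solute entry through the parasite surface anion channel PSAC.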 The settings on record: P. falciparum Indochina infected erythrocytes, higher = more signal, called active from +8 up or from −8 down.
A short description of experiment [15]: changes in parasitized red cell lysis, either direction – P. falciparum Indochina, OD700, 3 h, PSAC antagonist project, primary screen (AID 1156). The settings on record: P. falciparum-infected erythrocytes, osmotic lysis, higher = more signal, called active from +8 up or from −8 down.
The nature of experiment [16]: plasmodial surface anion channel blockers, osmotic lysis – cell-based, P. falciparum Indochina, OD700, 18 h, primary screen (AID 1157). The settings on record: P. falciparum Indochina infected erythrocytes, osmotic lysis OD700, 18 h; higher = more signal, called active from +8 up or from −8 down.
Experiment [17] can be described thus: S6 kinase pathway phospho-S6 level changes – cell-based, A549, cytoblot, luminescence, serum-stimulated, primary screen (AID 1158).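 Note: serum-stimulated A549 lung adenocarcinoma cells; signal is phosphorylated S6 detected by cytoblot immunostaining with HRP secondary.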 The settings on record: 5 h, higher = more signal.
The target of experiment [18] is NADPH oxidase 2 (Homo sapiens) (UniProt P04839). As to the kind of experiment: compounds shifting NOX2 Amplex Red fluorescence – cell-based, HEK293-NOX2, PMA-stimulated, NOX inhibitor project, primary screen (AID 1159). Note: test concentration not given here. Particulars: 45 min, higher = more signal, called active from +8 up or from −8 down.
Experiment [19] addresses NADPH oxidase 4 (Homo sapiens) (UniProt Q9NPH5). As to the kind of experiment: compounds shifting NOX4 Amplex Red fluorescence – cell-based, HEK293-NOX4, tetracycline-induced, NOX inhibitor project, primary screen (AID 1160). The settings on record: HEK293-NOX4, Amplex Red H2O2 fluorescence, 45 min; higher = more signal, called active from +8 up or from −8 down.
The target of experiment [20] is NADPH oxidase 5 (Homo sapiens) (UniProt Q96PH1). The experiment can be described thus: compounds shifting NOX5 Amplex Red fluorescence – cell-based, HEK293-NOX5, NOX inhibitor project, primary screen (AID 1161). The settings on record: HEK293-NOX5, ionomycin, 45 min, higher = more signal.
Chain of NADPH oxidase 5 (Homo sapiens) (Q96PH1 whole entry, looked up): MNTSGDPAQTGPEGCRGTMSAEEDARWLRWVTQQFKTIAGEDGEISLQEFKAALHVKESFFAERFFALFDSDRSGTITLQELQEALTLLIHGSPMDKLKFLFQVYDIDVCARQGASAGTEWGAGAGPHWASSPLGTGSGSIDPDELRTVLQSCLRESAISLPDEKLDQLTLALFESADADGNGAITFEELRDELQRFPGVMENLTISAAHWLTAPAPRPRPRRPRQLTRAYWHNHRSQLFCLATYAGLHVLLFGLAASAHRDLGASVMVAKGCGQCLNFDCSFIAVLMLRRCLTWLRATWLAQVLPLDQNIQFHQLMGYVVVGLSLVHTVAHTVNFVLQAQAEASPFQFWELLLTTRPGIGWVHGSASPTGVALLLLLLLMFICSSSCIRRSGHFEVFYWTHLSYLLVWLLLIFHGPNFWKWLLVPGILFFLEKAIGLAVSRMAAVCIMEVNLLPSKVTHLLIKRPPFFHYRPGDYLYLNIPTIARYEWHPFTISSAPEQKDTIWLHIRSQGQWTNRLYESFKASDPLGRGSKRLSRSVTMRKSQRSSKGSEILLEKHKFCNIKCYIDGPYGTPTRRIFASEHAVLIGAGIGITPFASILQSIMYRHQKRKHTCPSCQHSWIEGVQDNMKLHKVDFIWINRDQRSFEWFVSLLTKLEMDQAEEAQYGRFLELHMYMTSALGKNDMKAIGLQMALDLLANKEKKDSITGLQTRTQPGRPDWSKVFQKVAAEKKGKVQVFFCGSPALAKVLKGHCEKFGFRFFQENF

Chain of NADPH oxidase 2 (Homo sapiens) (P04839 whole entry, looked up): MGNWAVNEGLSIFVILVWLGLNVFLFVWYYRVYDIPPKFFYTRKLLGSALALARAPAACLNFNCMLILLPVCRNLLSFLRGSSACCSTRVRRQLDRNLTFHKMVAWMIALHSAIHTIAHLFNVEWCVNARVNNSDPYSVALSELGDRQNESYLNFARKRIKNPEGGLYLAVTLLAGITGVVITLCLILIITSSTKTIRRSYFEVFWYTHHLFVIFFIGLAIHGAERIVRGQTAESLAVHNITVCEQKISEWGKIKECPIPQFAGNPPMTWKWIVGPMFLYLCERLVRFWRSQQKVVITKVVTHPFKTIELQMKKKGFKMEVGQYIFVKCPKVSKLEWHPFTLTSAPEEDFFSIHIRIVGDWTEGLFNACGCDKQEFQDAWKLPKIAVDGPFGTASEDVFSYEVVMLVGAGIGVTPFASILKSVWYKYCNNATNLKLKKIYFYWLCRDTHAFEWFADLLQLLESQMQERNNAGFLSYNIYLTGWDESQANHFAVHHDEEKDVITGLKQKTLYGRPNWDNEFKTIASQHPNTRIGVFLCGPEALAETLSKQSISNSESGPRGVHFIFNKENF
Chain of Torsin-1A (Homo sapiens) (O14656 whole entry, looked up): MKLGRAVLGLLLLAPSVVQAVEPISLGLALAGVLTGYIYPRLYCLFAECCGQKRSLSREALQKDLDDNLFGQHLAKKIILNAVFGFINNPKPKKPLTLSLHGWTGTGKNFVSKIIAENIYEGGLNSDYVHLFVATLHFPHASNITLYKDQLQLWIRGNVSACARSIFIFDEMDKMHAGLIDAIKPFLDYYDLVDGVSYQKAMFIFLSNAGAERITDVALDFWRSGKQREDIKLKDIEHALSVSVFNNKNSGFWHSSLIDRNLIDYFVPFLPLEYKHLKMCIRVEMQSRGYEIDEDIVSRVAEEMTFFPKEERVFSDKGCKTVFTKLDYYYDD
Chain of NADPH oxidase 4 (Homo sapiens) (Q9NPH5 whole entry, looked up): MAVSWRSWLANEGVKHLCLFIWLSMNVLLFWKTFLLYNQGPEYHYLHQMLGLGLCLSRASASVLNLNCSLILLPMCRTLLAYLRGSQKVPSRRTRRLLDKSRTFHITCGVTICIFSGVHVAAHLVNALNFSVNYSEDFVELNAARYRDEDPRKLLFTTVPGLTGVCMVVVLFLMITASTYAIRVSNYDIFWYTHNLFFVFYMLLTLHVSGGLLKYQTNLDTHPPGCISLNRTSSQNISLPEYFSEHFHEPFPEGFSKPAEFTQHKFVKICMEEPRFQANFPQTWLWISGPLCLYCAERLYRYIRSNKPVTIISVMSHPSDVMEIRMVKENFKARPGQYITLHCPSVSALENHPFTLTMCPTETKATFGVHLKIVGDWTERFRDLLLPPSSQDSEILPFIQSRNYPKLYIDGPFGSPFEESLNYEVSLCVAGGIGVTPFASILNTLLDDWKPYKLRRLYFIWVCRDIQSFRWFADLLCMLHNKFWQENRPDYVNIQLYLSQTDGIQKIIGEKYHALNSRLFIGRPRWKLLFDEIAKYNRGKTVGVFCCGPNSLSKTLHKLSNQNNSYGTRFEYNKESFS
Chain of Streptavidin (Streptomyces avidinii) (P22629 whole entry, looked up): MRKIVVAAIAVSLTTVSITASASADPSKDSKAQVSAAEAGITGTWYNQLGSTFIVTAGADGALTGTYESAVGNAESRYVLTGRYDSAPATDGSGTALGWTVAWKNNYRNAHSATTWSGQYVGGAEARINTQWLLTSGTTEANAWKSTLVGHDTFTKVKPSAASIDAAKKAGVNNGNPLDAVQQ

As to `O=c1cccc(-c2ccccc2C(F)(F)F)o1`, the composite z-score in experiment [1] is 0.297; in [6] it was -0.318; in [7] it was 0.763; with Torsin-1A (Homo sapiens) [8], 0.242; with Torsin-1A (Homo sapiens) [9], 0.0563; in experiment [10], -0.999. This molecule yielded a composite z-score in [12] of 0.69. For the same molecule, the z-score in experiment [2] was -0.121 (inactive); in [3] it was 0.0176 (inactive); in [4], -0.471 (inactive); in [5] it was -0.12 (inactive); in experiment [11] it was -0.934 (inactive); in [13], 0.168 (inactive). Besides, the z-score in experiment [14] is 0.761 (inactive); in [15], -0.627 (inactive); in experiment [16], 0.341 (inactive); in experiment [17], -0.67; in experiment [18], 0.409 (inactive); in experiment [19], 0.0518 (inactive). The z-score in experiment [20] was -0.982.

Take `CCCC[C@H]1OB(O)C[C@H]2C1=C(COC)C[C@H]1C(=O)C=CC(=O)[C@H]12`: the composite z-score is 0.269 in [1]; -0.045 in experiment [6]; -0.0552 in [7]; 0.283 in the experiment with Torsin-1A (Homo sapiens) [8]; -0.0615 with Torsin-1A (Homo sapiens) [9]; 1.63 in [10]. Further, the composite z-score in experiment [12] was -0.188. For the same molecule, the z-score was -1.06 (inactive) in [2]; -0.229 (inactive) in [3]; 10.7 (active) in [4]; 6.12 (inactive) in experiment [5]; 0.685 (inactive) in experiment [11]; 1.09 (inactive) in experiment [13]. Further, the z-score is 0.272 (inactive) in experiment [14]; 0.224 (inactive) in experiment [15]; 0.231 (inactive) in [16]; 0.0946 in experiment [17]; -0.235 (inactive) in experiment [18]; -0.663 (inactive) in [19]. In addition, in experiment [20], the z-score is -0.477.

Take `C=CCNC(=O)[C@@H]1[C@H]2C(=O)O[C@H](c3ccccc3)[C@H](c3ccccc3)N2[C@H](c2ccc(O)cc2)[C@@]12C(=O)Nc1ccc(C#CC3(O)CCCCCC3)cc12`: the composite z-score is 0.179 in [1]; -0.932 in experiment [6]; -0.128 in experiment [7]; 0.16 with Torsin-1A (Homo sapiens) [8]; 0.781 with Torsin-1A (Homo sapiens) [9]; 1.11 in experiment [10]. This molecule registered a composite z-score in [12] of -0.196. The z-score in [2] was -0.794 (inactive); in [3], -0.817 (inactive); in [4], -1.69 (inactive); in experiment [5] it was -0.361 (inactive); in experiment [11], -0.418 (inactive); in [13] it was 2.35 (inactive). Also, the z-score in experiment [14] is 0.275 (inactive); in experiment [15] it was 0.0479 (inactive); in experiment [16], 0.778 (inactive); in experiment [17], -0.339; in experiment [18], 0.948 (inactive); in [19], 0.534 (inactive). Besides, the z-score in [20] was determined as 1.19.

In the case of `COc1cc2c(cc1O)C(c1ccc(CN3CCCC3)cc1)N(Cc1ccc([N+](=O)[O-])o1)CC2` (stereo not given), the composite z-score in experiment [1] is -0.176; in experiment [6], -0.231; in experiment [7] it was -0.105; in the experiment with Torsin-1A (Homo sapiens) [8], 0.714; with Torsin-1A (Homo sapiens) [9], 0.623; in [10] it was -0.0987. Moreover, the composite z-score in experiment [12] was -0.257. The z-score was -0.192 (inactive) in experiment [2]; 0.85 (inactive) in experiment [3]; 0.299 (inactive) in [4]; 0.292 (inactive) in experiment [5]; -0.715 (inactive) in experiment [11]; 23.1 (active) in [13]. Also, the z-score was 7.28 (inactive) in [14]; -0.176 (inactive) in experiment [15]; 0.818 (inactive) in experiment [16]; -0.683 in [17]; -3.89 (inactive) in [18]; -2.56 (inactive) in experiment [19]. Also, the z-score in experiment [20] is -3.64.

Source of the values: PubChem BioAssay.
